Hits are enriched below; roughly 5.6% of the tested compounds scored in any of these assays.
PKM2 act: increases activity of human pyruvate kinase M2. P14618. purified PKM2, Kinase-Glo ATP luminescence, activation; response scale: 0% is enzyme alone, no compound. Potency, µM (titrated, usually from 57.5 µM), for the others: at the top dose activation, usual class: activators. 260,000 tested, 0.34% active; note: potency is the fitted concentration of half-maximal effect; nearly all actives have a fitted effect of over 55% in size
Target sequence (P14618 whole entry, looked up): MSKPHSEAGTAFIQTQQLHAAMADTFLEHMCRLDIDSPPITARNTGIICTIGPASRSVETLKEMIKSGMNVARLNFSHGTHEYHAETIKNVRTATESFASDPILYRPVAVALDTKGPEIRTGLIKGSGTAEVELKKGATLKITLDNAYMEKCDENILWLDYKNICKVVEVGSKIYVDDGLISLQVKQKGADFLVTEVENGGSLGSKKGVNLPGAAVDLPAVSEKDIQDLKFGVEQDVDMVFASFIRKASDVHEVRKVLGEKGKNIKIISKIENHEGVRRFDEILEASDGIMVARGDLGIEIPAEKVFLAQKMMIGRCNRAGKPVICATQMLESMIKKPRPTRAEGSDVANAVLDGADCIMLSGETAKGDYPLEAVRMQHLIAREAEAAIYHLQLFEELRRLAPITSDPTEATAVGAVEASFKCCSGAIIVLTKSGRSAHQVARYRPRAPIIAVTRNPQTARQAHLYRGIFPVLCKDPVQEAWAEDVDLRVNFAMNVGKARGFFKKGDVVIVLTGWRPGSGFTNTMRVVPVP
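Purified hPK-M2 (>95% pure) converted ADP (0.1 mM final) to ATP with 0.5 mM PEP in 50 mM imidazole pH7.2, KCl, MgCl2, Tween 20, BSA; 1 h at room temperature. ATP detected by Kinase-Glo luminescence.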
RORg inh: blocks mouse ROR gamma transcriptional activity; P51450; Drosophila S2 Gal4-RORgamma UAS-luciferase reporter, 20 h; Potency, µM (series often up to 53.6 µM), for the others: at the top dose activity change, negative = inhibition, most hits filed as inhibitors; 310,000 tested, 5.4% active; AID 2551; note: potency is the fitted concentration of half-maximal effect; nearly all actives have a fitted effect of over 60% in size
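Using a luciferase readout, inhibitors were identified by reduced reporter activity in Drosophila cells coexpressing a copper-inducible Gal4–ROR gamma fusion and UAS-driven Photinus luciferase, incubated 20 hr after 700 uM copper sulfate.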
Six1-Eya2 blk: blocks human Six1 binding to Eya2 | AlphaScreen GST-Six1/His-Eya2 binding, biochemical; active compounds read low | activity change, % (concentration not given with the values) | AID 651725 | 360,000 tested, 0.56% active; in the data active = activity change below about -65%; inconclusive = mostly about -30% to -63%
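Homogeneous AlphaScreen proximity assay pairing GST-Six1 with His-tagged Eya2 (added as 5X mix: 250 nM and 500 nM) in 50 mM Tris pH 8.0, 300 mM NaCl, 1 mM TCEP. Glutathione donor and nickel acceptor beads; 1 h, 37 °C, dark.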
CtBP-E1A blk: CtBP/E1A binding inhibition | 340,000 tested, 0.49% active | AID 651724 | AlphaScreen GST-E1A/His-CtBP binding, 1536-well; active compounds read low | activity change, % (no concentration beside the values); in the data active = activity change below about -65%; inconclusive = mostly about -30% to -63%
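AlphaScreen with 125 nM GST-E1A and 125 nM His-CtBP (5X stocks) in Tris pH 8.0, 300 mM NaCl, BSA, Tween 20, TCEP. Compounds preincubated 2 h at 37 deg C, then glutathione donor/nickel acceptor beads added for 1 h at 37 deg C in dark.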
VP16 counter: inhibits Gal4-VP16 luciferase reporter, ROR gamma counter-screen. Potency, µM (series often up to 53.6 µM), without a hit: at the top dose activity, negative = inhibition, actives largely listed as inhibitors. Drosophila S2 Gal4-VP16 UAS-luciferase, luminescence, 20 h. 310,000 tested, 3.5% active;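 note: Gal4-VP16 expression switched on by copper sulfate through the metallothionein promoter; potency is the fitted concentration of half-maximal effect; nearly all actives have a fitted effect of over 50% in size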
* = called active by the depositor; ? = inconclusive; nt = no result shown; [ ] = dose if it differs, or a comment. Unless noted, calls come from the whole dose curve; as a rule, active = well fitted curve in the direction sought with a large enough effect; inconclusive = small, poorly fitted or top-dose-only effect, or another doubt; inactive = no such curve, though single readings can be large; an effect the other way counts as inactive or inconclusive. % is set by controls: 0 for no effect and ±100 for the full control effect.

SMILES | PKM2 act | RORg inh | Six1-Eya2 blk | CtBP-E1A blk | VP16 counter
CCc1nnc(NS(=O)(=O)c2ccc(NC(=O)c3ccc(C#N)cc3)cc2)s1 | 23% | 1% | 0 | -18 | 3%
O=C1C(C=Nc2ccccc2)=C(O)c2ccccc21 | -34% | ? | -1 | 3 | 11µM*
COc1ccc(NC(=S)NCc2ccccc2Cl)c(OC)c1 | -2% | 13µM* | -4 | -14 | 7.1µM*
CC(C)COc1ccc(CNC(=S)NCc2ccccc2)cc1 | 0% | 7.1µM* | -1 | -6 | 18µM*
CCOc1ccc2nc(SCC(=O)c3ccccc3)sc2c1 | -2% | ? | 25 | 9 | ?
CC1CCCCN1C(=O)COC(=O)c1ccc(=O)n(Cc2ccccc2)n1 (stereo not drawn) | nt | nt | 1 | 5 | nt
Cc1ccc(S(=O)(=O)N2CCN(c3nccnc3C#N)CC2)cc1 | -4% | -3% | 16 | 10 | 0%
COc1ccc(C2Nc3ccccc3C(=O)N2Cc2ccccc2)cc1COc1ccccn1 (stereo not drawn) | 27% | -3% | 2 | -2 | -11%
O=C(Nc1nccs1)c1cccc(N2C(=O)c3cccc4c([N+](=O)[O-])ccc(c34)C2=O)c1 | 1% | 7.1µM* | 2 | -2 | 7.1µM*
CC(C)(C)c1ccc(C(=O)C2CCCN(C(=O)c3ccccn3)C2)cc1 (stereo not drawn) | -5% | -41% | 18 | 0 | 14µM*
COc1ccc(S(=O)(=O)NCCN2CCNC2=O)cc1OC | 3% | 9% | -3 | 6 | -11%
CC1Cc2cc(S(=O)(=O)N3CCC(C(=O)NCc4ccco4)CC3)ccc2N1C(=O)C1CCC1 (stereo not drawn) | nt | 24% | -10 | -1 | -4%
CCOC(=O)c1c(C)oc2ccc(OC(=O)COc3c(F)c(F)c(F)c(F)c3F)cc12 | -3% | 13% | 4 | nt | -8%
Cc1ccn2c(NCc3ccccc3)c(-c3cccs3)nc2c1 | -3% | 14µM* | -6 | -1 | ?
CCS(=O)(=O)N1CCN(CC(=O)NC2CCCCC2)CC1 | -3% | 15% | 0 | -9 | -10%
O=C(CCC(=O)Nc1ccccc1Cl)NNC(=S)Nc1ccccc1C(F)(F)F | -7% | 7.9µM* | -1 | 2 | ?
Cc1ccc(NS(=O)(=O)c2ccc(C)c(NC(=S)NCCN3CCOCC3)c2)c(C)c1 | nt | nt | 5 | 4 | nt
COc1cccc(/C=N/NC(=O)C(=O)N2CCCCCC2)c1O | -3% | 7.9µM* | -82* | -89* | 10µM*
Cc1ccc2nc(-c3ccccc3)c(CN3CCOCC3)n2c1 | -2% | 4% | 1 | 0 | ?
CCC(C)c1ccc(NC(=S)Nc2ccc(OC)cc2)cc1 (stereo not drawn) | 6% | 7.1µM* | -7 | 4 | 5.6µM*
CCCCC(=O)NC(=S)Nc1ccc(Cl)c(C(=O)O)c1 | -1% | -13% | 12 | 0 | 0%
CCCc1cc(C(=O)N/N=C/c2cccn2C)cs1 | -2% | 11µM* | -30 | -16 | 22µM*
OC[C@H]1NC[C@H](O)[C@@H](O)[C@@H]1O | nt | 4% | nt | nt | -14%
Cc1oc2c(c1C(=O)c1ccc(Cl)cc1)C(=O)C(=O)c1ccccc1-2 | 3% | 5.6µM* | -1 | -1 | 6.3µM*
CS(=O)(=O)N1CCC(C(=O)NCc2ccc(Cl)cc2)CC1 | -4% | 39% | 3 | 5 | -6%
SMILES | PKM2 act | RORg inh | Six1-Eya2 blk | CtBP-E1A blk | VP16 counter
C=CCn1c(-c2csc3c2CCC(C)C3)n[nH]c1=S (stereo not drawn) | -14% | 1.4µM* | -11 | -9 | 2.5µM*
Cc1ccc(CNC(=S)Nc2ccc(C)c([N+](=O)[O-])c2)cc1 | 5% | 6.3µM* | 0 | -6 | 3.5µM*
COc1ccc(CNC(=S)Nc2ccccc2)cc1Cl | nt | ? | -8 | -15 | ?
CCN(CC)c1ccc(NC(=O)c2ccccc2OCC(=O)OC)cc1 | -2% | 26% | ? | ? | 2%
CC(=O)Nc1ccc(NC(=O)CSc2nnc3c4ccccc4n(C)c3n2)cc1 | 4% | 4% | -16 | -1 | 5%
Cc1cc(N/C=C/C(=O)c2cccs2)ccc1F | -26% | -1% | 14 | 9 | 0%
CCc1ccc(-c2nc(NC(=S)NC(=O)c3cccs3)sc2C)cc1 | 0% | ? | 1 | 2 | 3.2µM*
O=C(Nc1cccc(-c2nnc(-c3ccccc3)o2)c1)c1ccco1 | -1% | -13% | -12 | -7 | -28%
Cc1c(N2C(=O)CSC2=S)c(=O)n(-c2ccccc2)n1C | -3% | 13µM* | 0 | 1 | 1%
CCc1ccc(/C=N/NC(=O)c2cc(C)on2)s1 | 0% | 5.6µM* | -20 | 0 | 5.6µM*
C[C@@H]1CC[C@H]2[C@H](C)[C@H]3CC[C@H]4C5[C@@H](O)CC6=CC(=O)CC[C@]6(C)[C@H]5C[C@H]4C3C(=O)N2C1 (stereo partly drawn) | nt | 21% | nt | nt | 4%
O=C(NC(=S)Nc1ccccc1CO)C1CCCCC1 | nt | nt | 4 | -1 | nt
N/C(=N\OC(=O)c1ccccc1)c1ccccn1 | -76% | 1.6µM* | -4 | 3 | ?
O=C(CC(NCc1ccccn1)C(=O)O)Nc1ccccc1Cl (stereo not drawn) | 1% | -19% | -91* | -89* | 1%
CC(C)(C)C(=O)N1CCc2cc(-c3csc(N)n3)ccc21 | 5% | 13µM* | 4 | 24 | 10µM*
Cc1oc(C(=O)O)cc1COc1cccc2cccnc12 | -2% | -29% | ? | -71* | -3%
CC(C)(C)C(=O)CSc1ncnc2c1cnn2Cc1ccccc1 | nt | 11% | 8 | 11 | 2%
CC1CN(C(=S)SCC(=O)c2ccc(Cl)cc2)CC(C)O1 (stereo not drawn) | -1% | 41% | -3 | 6 | ?
O=C(/C=C/c1ccccc1Cl)Nc1cccc(S(=O)(=O)NC2=NCCCCC2)c1 | -4% | ? | ? | -11 | -11%
NC(=O)CSc1nnc(CSc2ncccn2)n1-c1ccccc1 | 2% | 26% | -3 | 2 | -6%
COc1ccc(-c2cc(C(=O)Nc3nc4c(C)cccc4s3)c3ccccc3n2)cc1OC | -3% | 19% | 3 | 6 | -4%
O=C(COc1ccccc1)NNC(=S)NC(=O)c1ccccc1 | -1% | 6.3µM* | 3 | 1 | 11µM*
O=C(/C=C/c1ccco1)NC(=S)Nc1ccccc1 | -1% | 7.1µM* | 1 | nt | 3.2µM*
O=C(NC(=S)NCCC1=CCCCC1)c1cncc(Br)c1 | 1% | 4.5µM* | -4 | -13 | 8.9µM*

Compound activity deposited in PubChem by National Center for Advancing Translational Sciences (NCATS).
